Structures can show the parent of a compound that is named as a salt. ± gives the standard deviation of the averaged measurements.
Tests used:
MDA-MB-231 [1] = assay: cell viability relative to vehicle unstimulated control (fraction); higher = more viable cells; settings: pre-treatment time: 18 h then 24 h IFNg/TNF
MDA-MB-231 [2] = assay: kynurenine production, fold change vs DMSO IFNg/TNF control; higher = more kynurenine produced (less inhibition); settings: pre-treatment time: 18 h then 24 h IFNg/TNF
Method in brief: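 MDA-MB-231 cells (7 × 10^4/well, 96-well plates, seeded 24 h earlier) were pre-treated 18 h with each natural product in 0.1% DMSO, then stimulated 24 h with IFNγ (1 U/ml) and TNF (6.25 ng/ml) at 37°C. Supernatant kynurenine was read at 492 nm after trichloroacetic acid and p-dimethylaminobenzaldehyde treatment, against 0–100 μM standards. Kynurenine production is the fold change over cytokine-stimulated vehicle wells on the same plate, averaged over duplicate plates in the first screening round.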
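Throughout, for cell viability relative to vehicle unstimulated control: viability of the cells left after supernatant collection, read with Deep Blue dye added for 4 h, as absorbance at 570 nm minus 600 nm.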

SMILES	cell viability (MDA-MB-231 [1])	kynurenine production (MDA-MB-231 [2])
COc1cc2c(cc1OC)-c1c(OC)c(OC)cc3c1[C@H](C2)N(C)CC3 [(S)-Glaucine (Alkaloid purified from Papaver somniferum)]	0.967 ± 0.013	0.905 ± 0.052
COc1cc2c3cc1Oc1cc(ccc1O)C[C@@H]1c4c(cc(OC)c(O)c4Oc4ccc(cc4)C[C@H]3N(C)CC2)CCN1C [Curine] (compound dose: 10 uM)	0.654 ± 0.038	0.389 ± 0.026
CC(=O)O[C@H]1[C@H]2[C@@H](OC(=O)Cc3ccccc3)[C@@H](C)C[C@]2(OC(C)=O)C(=O)/C(C)=C/[C@@H]2[C@H](CC[C@@]13CO3)C2(C)C [Euphorbiasteroid] (compound dose: 10 uM)	0.981 ± 0.059	0.997 ± 0.02
CN1[C@@H]2CC[C@H]1C[C@@H](OC(=O)[C@H](CO)c1ccccc1)C2 [Hyoscyamine hydrobromide] (compound dose: 10 uM)	1.03 ± 0.024	0.743 ± 0.061
COC(=O)[C@]1(C)CC[C@]2(C)CC[C@]3(C)C4=CC=C5C(=CC(=O)C(O)=C5C)[C@]4(C)CC[C@@]3(C)[C@@H]2C1 [Pristimerin] (compound dose: 10 uM)	-0.0372 ± 0.0069	0.0819 ± 0.0029
C[C@@]12C[C@@H](c3ccoc3)OC(=O)[C@@H]1CC[C@]1(C)[C@H]2[C@@H]2C=C[C@@]1(O)C(=O)O2 [Columbin] (compound dose: 10 uM)	0.9915 ± 0.0091	0.882 ± 0.2
COc1cc(C[C@H]2C(=O)OC[C@@H]2Cc2ccc3c(c2)OCO3)cc(OC)c1OC [Yatein] (compound dose: 10 uM)	0.9961 ± 0.0012	0.843 ± 0.035
COc1cc2c(cc1OC)-c1c(OC)c(OC)cc3c1[C@H](C2)N(C)CC3 [(S)-Glaucine (commercial standard)]	1.07 ± 0.065	0.852 ± 0.067
CC(C)[C@]12CC(=O)[C@H](C)[C@H]1C2 [α-Thujone] (compound dose: 10 uM)	1.05 ± 0.058	0.947 ± 0.21
CC(C)=CCCC(C)(O)C1CCC2(C)C1C(O)CC1C3(C)CCC(OC4OC(CO)C(O)C(O)C4O)C(C)(C)C3CCC12C [20(R)-Ginsenoside Rh2] (compound dose: 10 uM)	1.08 ± 0.052	0.958 ± 0.21
CN1[C@@H]2CC[C@H]1C[C@@H](OC(=O)C(CO)c1ccccc1)C2 (stereo partly drawn) [Atropine sulfate] (compound dose: 10 uM)	0.996 ± 0.016	0.795 ± 0.044
CC(C)(O)/C=C/C(=O)[C@](C)(O)[C@H]1[C@H](O)C[C@@]2(C)[C@@H]3CC=C4[C@@H](C[C@H](O)C(=O)C4(C)C)[C@]3(C)C(=O)C[C@]12C [Cucurbitacin D] (compound dose: 10 uM)	0.55 ± 0.022	0.326 ± 0.083
C/C=C(\C)C(=O)N[C@@H](c1ccccc1)[C@@H](O)C(=O)O[C@H]1C[C@@]2(O)[C@@H](OC(=O)c3ccccc3)[C@@H]3[C@]4(OC(C)=O)CO[C@@H]4C[C@H](O)[C@@]3(C)C(=O)[C@H](OC(C)=O)C(=C1C)C2(C)C [Cephalomannine] (compound dose: 10 uM)	0.738 ± 0.071	0.267 ± 0.06
O=C([O-])c1ccc[n+]([C@@H]2O[C@H](CO)[C@@H](O)[C@H]2O)c1 [Nicotinic acid riboside] (compound dose: 10 uM)	0.784 ± 0.36	0.364 ± 0.35
CCCC(=O)O[C@@H]1[C@@H](C)[C@@]2(O)[C@@H](C=C(CO)C[C@]3(O)C(=O)C(C)=C[C@@H]23)[C@@H]2C(C)(C)[C@]12OC(=O)CCC [Phorbol 12,13-Dibutyrate] (compound dose: 10 uM)	1.09 ± 0.072	0.781 ± 0.034
C/C=C(/C)C(=O)O[C@H]1[C@@H]2[C@H](C)C(=O)O[C@@H]2C[C@@H](C)[C@@H]2C=CC(=O)[C@]21C [Brevilin A] (compound dose: 10 uM)	0.75 ± 0.035	0.132 ± 0.017
CC(C)[C@]12O[C@H]1[C@@H]1O[C@]13[C@]1(O[C@H]1C[C@H]1C4=C(CC[C@@]13C)C(=O)OC4)[C@@H]2O [Triptolide] (compound dose: 10 uM)	0.64 ± 0.034	0.152 ± 0.021
CC1=C[C@H]2[C@@]3(O)[C@H](C)[C@@H](O)[C@]4(O)[C@H]([C@@H]3C=C(CO)C[C@]2(O)C1=O)C4(C)C [Phorbol] (compound dose: 10 uM)	1.02 ± 0.074	0.894 ± 0.041
C=C1[C@@H]2CCC3[C@@](CC[C@@H]4[C@H](C(=O)O)C[C@@H](O[C@@H]5O[C@H](CO)[C@@H](OS(=O)(=O)O)[C@H](OS(=O)(=O)O)[C@H]5OC(=O)CC(C)C)C[C@@]34C)(C2)[C@@H]1O (stereo partly drawn) [Atractyloside (potassium salt)] (compound dose: 10 uM)	0.797 ± 0.18	0.945 ± 0.02

Reference: the supplement of paper PMC13094657
